Experimental data reported in PubChem BioAssay (NCI).
About 79,000 compounds went through this panel and 15% of them were active in at least one assay; those are over-represented in the sample as a whole. A number with no mark means an inactive call. The source made the active and inactive calls. Cut-off read from the data, not from the text of the source: active = growth inhibition above about 70%; inactive = the rest.

How the values were obtained:
[1] = NCI Yeast Anticancer Drug Screen. Data for the rad50 strain (AID 155);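 note: 0% = growth of vehicle-only cultures of the same strain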; settings: S. cerevisiae rad50 strain growth inhibition, active compounds read high
Summary of the method: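 DNA repair mutant yeast, compound exposure, growth read-out; inhibition is taken relative to vehicle.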

[2] = NCI Yeast Anticancer Drug Screen. Data for the mec2-1 strain (AID 157); settings: S. cerevisiae mec2-1 strain, active compounds read high
Summary of the method: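 Compounds were applied to mec2-1 yeast cells. Their growth was then compared with that of vehicle-treated cultures to give growth inhibition.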

[3] = NCI Yeast Anticancer Drug Screen. Data for the sgs1 mgt1 strain (AID 161);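 note: 0% = growth of cultures given vehicle only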; settings: S. cerevisiae sgs1 mgt1 strain, active compounds read high
Summary of the method: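 Percent growth inhibition was derived by comparing compound-exposed mutant yeast with vehicle-exposed cultures. The strain carries alterations in DNA damage repair.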

[4] = NCI Yeast Anticancer Drug Screen. Data for the cln2 rad14 strain (AID 165);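 note: 0% = growth equal to vehicle treated cultures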; settings: S. cerevisiae cln2 rad14 strain, active compounds read high
Summary of the method: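 Strain: cln2 rad14 yeast, altered in cell cycle control and DNA damage repair. Read-out: growth inhibition vs vehicle.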

[5] = NCI Yeast Anticancer Drug Screen. Data for the bub3 strain (AID 167); settings: S. cerevisiae bub3 mutant strain, active compounds read high
Summary of the method: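 In this screen, a yeast mutant lacking normal mitotic checkpoint function is challenged with compound. Relative growth versus vehicle gives the inhibition value.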

[6] = NCI Yeast Anticancer Drug Screen. Data for the mlh1 rad18 strain (AID 175); settings: S. cerevisiae mlh1 rad18 strain growth inhibition, active compounds read high
Summary of the method: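 A repair-deficient yeast strain is exposed to test compound, and growth is scored relative to vehicle-treated controls.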

[7] = at 5.0 µM (retest, dose inferred, filed as 0.5)
[8] = at 50.0 µM (retest, dose inferred, filed as 5.0)

Row | Compound | growth inhibition [1, 7] [%] | growth inhibition [1, 8] | growth inhibition ([1]; at 50.0 µM) | growth inhibition [2, 7] [%] | growth inhibition [2, 8] | growth inhibition ([2]; at 50.0 µM) | growth inhibition [3, 7] [%] | growth inhibition [3, 8] | growth inhibition ([3]; at 50.0 µM) | growth inhibition [4, 7] | growth inhibition [4, 8] | growth inhibition ([4]; at 50.0 µM) | growth inhibition [5, 7] | growth inhibition [5, 8] | growth inhibition ([5]; at 50.0 µM) | growth inhibition [6, 7] [%] | growth inhibition [6, 8] | growth inhibition ([6]; at 50.0 µM)
1 | CC(=O)ON=C1C=CC(=C(C#N)c2ccccc2)C=C1 | 44 | 99% (active) | 97.2% (active) | 41 | 100% (active) | 99.1% (active) | 46 | 100% (active) | 64.1% | 88% (active) | 100% (active) | 98.2% (active) | 72% (active) | 100% (active) | 66.3% | 49 | 99% (active) | 99.5% (active)
2 | O=Nc1c(-c2cccc([N+](=O)[O-])c2)nc2cnccn12 | 39 | 99% (active) | 97.7% (active) | 24 | 99% (active) | 98.5% (active) | 54 | 99% (active) | 95.7% (active) | 23% | 99% (active) | 99.3% (active) | 4% | 99% (active) | 99.7% (active) | 58 | 99% (active) | 97.5% (active)
3 | O=[N+]([O-])c1ccc(C2=CSc3ccccc3N2)cc1 | -17 | 6% | 49.7% | -30 | -5% | 59.4% | -11 | -7% | 58% | 11% | 25% | 22.9% | -16% | 19% | 73.4% (active) | -43 | 31% | 58.2%
4 | CCOC(=O)c1cnc(SCc2ccc(Cl)cc2Cl)nc1Cl | 1 | 47% | 38.4% | 0 | 73% (active) | 54.6% | 16 | 66% | 58.5% | -3% | 59% | 71.8% (active) | 0% | 54% | 25.7% | 0 | 62% | 65%
5 | Nc1ncnc2c1c(-c1ccccc1)cn2-c1ccc(Cl)cc1 | 5 | 26% | 22.2% | 2 | 10% | 15.5% | 16 | 61% | 71.8% (active) | 0% | 17% | 42.8% | 8% | 5% | -17.4% | 5 | 23% | 14.8%
6 | c1ccc(N/N=C(/CC/C(=N\Nc2ccccc2)c2ccccc2)c2ccccc2)cc1 | 6 | 77% (active) | 95.5% (active) | 4 | 90% (active) | 97% (active) | -13 | 82% (active) | 97.2% (active) | -13% | 81% (active) | 47.8% | -5% | 89% (active) | 95.9% (active) | 18 | 92% (active) | 97.5% (active)
7 | CCN(CC)C(=S)N/N=C/c1cc([N+](=O)[O-])ccc1O | -21 | 63% | 37% | 15 | 88% (active) | 79.8% (active) | 36 | 87% (active) | 54.4% | -3% | 66% | 59% | 16% | 76% (active) | 56.5% | 12 | 80% (active) | 14.8%
8 | Cc1cc2c(cc1C)[n+](=O)c(C(=O)C/C(=N/NC(=O)CC#N)C(=O)Nc1ccccc1C(F)(F)F)c(C)n2[O-] | 53 | 53% | 92.4% (active) | 57 | 57% | 91% (active) | 58 | 58% | 91.8% (active) | 38% | 38% | 91.5% (active) | 46% | 46% | 94% (active) | 54 | 54% | 90.8% (active)
9 | Cn1c2ccccc2c2nnc(N/N=C/c3ccccn3)nc21 | 26 | 98% (active) | 94.4% (active) | 21 | 97% (active) | 96.5% (active) | 23 | 98% (active) | 96.9% (active) | 8% | 97% (active) | 96.2% (active) | 13% | 99% (active) | 96.2% (active) | 22 | 98% (active) | 96.4% (active)
